The nature of test [1]: Viability counterscreen for antagonist of constitutive androstane receptor (CAR) against the NCATS DSHEA and TCM libraries (AID 1794837).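 Note: compound exposure lasted 24 h before viability reading; 0% is about no effect.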 A digest of the protocol: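 HepG2-CYP2B6-hCAR cells, 2,500/well, were exposed 24 hr at 37C to substances together with 48 uM CITCO (final). Viability was read as CellTiter-Fluor fluorescence (Ex/Em 405/540 nm) after 1 hr.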
On the technique in general: The purpose of a counterscreen is to sort out artefacts and off-target activity.

Test [2] is described as follows: Viability counterscreen for agonist of constitutive androstane receptor (CAR) against the NCATS DSHEA and TCM libraries (AID 1794838).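 Note: HepG2 cells with CYP2B6 reporter and hCAR plus 0.75 µM PK11195 antagonist; 0% is about no effect.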 The procedure, abridged:
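HepG2-CYP2B6-hCAR cells (2,500/well) treated 24 h at 37C with compounds plus 0.75 uM PK11195; viability read by CellTiter-Fluor fluorescence, Ex/Em 405/540 nm.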

Test [3] concerns the target Nuclear receptor subfamily 1 group I member 3 (Homo sapiens) (UniProt Q14994). Kind of test: Primary qHTS for agonist of constitutive androstane receptor (CAR) against the NCATS DSHEA and TCM libraries (AID 1794839).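 Note: HepG2 cells expressing human CAR with a CYP2B6 reporter plus PK11195 antagonist; 0% is about no effect.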 The procedure, abridged:
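HepG2-CYP2B6-hCAR cells, 2,500/well, attached 5 h, then dosed with 0.75 µM PK11195 (final) for 24 h at 37 °C. Luciferase luminescence read (ONE-Glo); CellTiter-Fluor viability (Ex/Em 405/540 nm) in same wells; CITCO positive control.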

The nature of test [4]: HepG2 viability counterscreen (readout 2: ATP content) against the NCATS DSHEA and TCM libraries (AID 1794840). Note: 0% is about no effect. The procedure, abridged:
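HepG2 cells, 1,000/well, attached ~4 h, then exposed ~24 h at 37C to substances. Protease activity read by fluorescence of 25 uM GF-AFC (Ex/Em 380/510 nm) after 30 min; ATP then by CellTiter-Glo luminescence.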

The target of test [5] is Cytochrome P450 3A4 (Homo sapiens) (UniProt P08684). Nature of the test: qHTS for inhibitors of CYP3A4 against the NCATS DSHEA and TCM libraries (AID 1919971).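 For activity change, negative = inhibition: % is set by controls: 0 for no effect and ±100 for the full control effect; inhibition lowers luminescence from luciferin made by CYP3A4.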 Note: potency is the fitted concentration of half-maximal effect. The procedure, abridged:
(§1)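 Light output from converted D-luciferin reports remaining CYP activity. Compounds preincubate with enzyme and substrate for 15 min; NADPH regeneration (1x final) runs the reaction for 30-45 min.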
In general terms: Quantitative high-throughput screening tests each substance at several concentrations.

Test [6] concerns the target Cytochrome P450 2D6 (Homo sapiens) (UniProt P10635). Nature of the test: qHTS for inhibitors of CYP2D6 against the NCATS DSHEA and TCM libraries (AID 1919972). Note: % is set by controls: 0 for no effect and ±100 for the full control effect. The procedure, abridged: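 Steps: enzyme plus luciferin substrate dispensed; test substances pinned; 15 min RT; 1x NADPH regenerating solution added, 30–45 min RT protected from light; detection reagent, 30 min RT; luminescence measured. Minus-enzyme wells as background.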

Test [7] addresses Cytochrome P450 2C9 (Homo sapiens) (UniProt P11712). Kind of test: qHTS for inhibitors of CYP2C9 against the NCATS DSHEA and TCM libraries (AID 1919973).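 For activity change, negative = inhibition: luminogenic pro-luciferin CYP2C9 substrate turned into luciferin with NADPH regeneration; series mostly up to about 34 µM; % is set by controls: 0 for no effect and ±100 for the full control effect.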 Note: potency is the fitted concentration of half-maximal effect. A digest of the protocol:
as §1

Test [8] deals with Cytochrome P450 2C19 (Homo sapiens) (UniProt P33261). Nature of the test: qHTS for inhibitors of CYP2C19 against the NCATS DSHEA and TCM libraries (AID 1919974). For activity change, negative = inhibition: % is set by controls: 0 for no effect and ±100 for the full control effect.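 Note: luminescence from luciferin released by CYP2C19 oxidation of a pro-luciferin substrate.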 Note: potency is the fitted concentration of half-maximal effect. A digest of the protocol: as §1
Test [9] can be described thus: KB-3-1 P-gp reporter qHTS against the NCATS DSHEA and TCM libraries (AID 1919975). Note: 0% is about no effect. The procedure, abridged:
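Parental KB-3-1 cells, 500 cells/well, in DMEM with 10% FBS, exposed 72 h at 37 C to compounds in concentration-response. Viability read by CellTiter-Glo luminescence after 30 min at room temperature.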

For test [10], the target named is Cytochrome P450 1A2 (Homo sapiens) (UniProt P05177). Kind of test: qHTS for inhibitors of CYPIA2 against the NCATS DSHEA and TCM libraries (AID 1919976).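 Note: light from luciferin formed by CYP1A2 from a pro-luciferin substrate; series mostly up to about 37 µM; % is set by controls: 0 for no effect and ±100 for the full control effect.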 The procedure, abridged: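 In this quantitative HTS, inhibition of recombinant human CYP1A2 was measured as loss of luciferin-derived luminescence. Turnover ran 30-45 min at RT after NADPH regeneration solution was added.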

A short description of test [11]: qHTS Counterscreen for compound interference against the NCATS DSHEA and TCM libraries (AID 1919978).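 Note: compounds preincubated with 1 µM D-luciferin or buffer before detection reagent; % of control where 0% means no effect.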 Particulars: firefly luciferase detection reagent interference, luminescence. A digest of the protocol: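 Firefly luciferase detection reagent was added after compounds (19.5 nM–39.8 uM final) had been incubated 15 min at room temperature with 1 uM D-luciferin or with 100 mM phosphate buffer alone. Luminescence was read after 30 min at room temperature.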

The target of test [12] is Nuclear receptor subfamily 1 group I member 2 (Homo sapiens) (UniProt O75469). Kind of test: Dual reporter qHTS for agonist of Pregnane X Receptor (hPXR) against the NCATS DSHEA and TCM libraries: Luminescence readout (AID 1920059). Note: 0% is about no effect. The procedure, abridged: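 hPXR-LucHepG2 cells in phenol red-free DMEM with 5% charcoal-stripped FBS, 2000 cells/well, attached 5 h, then exposed 24 h at 37C to compounds; rifampicin as positive agonist control (2.8 nM–92 uM). Luciferase luminescence read.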

For test [13] the target is unchanged. Nature of the test: Dual reporter qHTS for antagonist of Pregnane X Receptor (hPXR) against the NCATS DSHEA and TCM libraries: Luminescence Readout (AID 1920060).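 Note: HepG2 cells carrying hPXR luciferase reporter stimulated with rifampicin at 2 µM; 0% is about no effect.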 A digest of the protocol: (§2)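 In antagonist mode, 2 uM rifampicin was added to hPXR-Luc HepG2 cells alongside test substances, incubated 24 h at 37 C; luminescence gave reporter activity, and CellTiter-Fluor fluorescence (405/540 nm) gave viability.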

Test [14] is described as follows: Dual reporter qHTS for antagonist of Pregnane X Receptor (hPXR) against the NCATS DSHEA and TCM libraries: Fluorescence Readout (AID 1920061). Note: 0% is about no effect. The procedure, abridged: as §2

A number with no mark means an inactive call. Records with an inconclusive call do not appear. Activity calls are given as the source filed them. Calls come from the whole dose curve; as a rule, active = well fitted curve in the direction sought with a large enough effect; inconclusive = small, poorly fitted or top-dose-only effect, or another doubt; inactive = no such curve, though single readings can be large; an effect the other way counts as inactive or inconclusive.

Chain of Cytochrome P450 2D6 (Homo sapiens) (P10635 whole entry, looked up): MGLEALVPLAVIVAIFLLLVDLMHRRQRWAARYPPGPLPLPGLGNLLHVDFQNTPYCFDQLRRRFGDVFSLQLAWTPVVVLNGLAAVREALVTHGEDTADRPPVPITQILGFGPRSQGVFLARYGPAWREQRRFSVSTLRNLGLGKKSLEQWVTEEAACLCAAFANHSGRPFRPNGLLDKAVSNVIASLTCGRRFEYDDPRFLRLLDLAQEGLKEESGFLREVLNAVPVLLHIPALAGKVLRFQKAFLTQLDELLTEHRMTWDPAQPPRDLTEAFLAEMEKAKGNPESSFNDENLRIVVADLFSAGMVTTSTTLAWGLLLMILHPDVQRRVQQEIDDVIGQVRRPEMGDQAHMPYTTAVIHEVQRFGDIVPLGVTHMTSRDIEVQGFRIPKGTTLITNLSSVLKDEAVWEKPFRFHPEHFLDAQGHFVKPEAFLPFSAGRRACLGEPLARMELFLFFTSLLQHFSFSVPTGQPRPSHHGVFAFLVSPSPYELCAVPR
Chain of Cytochrome P450 2C19 (Homo sapiens) (P33261 whole entry, looked up): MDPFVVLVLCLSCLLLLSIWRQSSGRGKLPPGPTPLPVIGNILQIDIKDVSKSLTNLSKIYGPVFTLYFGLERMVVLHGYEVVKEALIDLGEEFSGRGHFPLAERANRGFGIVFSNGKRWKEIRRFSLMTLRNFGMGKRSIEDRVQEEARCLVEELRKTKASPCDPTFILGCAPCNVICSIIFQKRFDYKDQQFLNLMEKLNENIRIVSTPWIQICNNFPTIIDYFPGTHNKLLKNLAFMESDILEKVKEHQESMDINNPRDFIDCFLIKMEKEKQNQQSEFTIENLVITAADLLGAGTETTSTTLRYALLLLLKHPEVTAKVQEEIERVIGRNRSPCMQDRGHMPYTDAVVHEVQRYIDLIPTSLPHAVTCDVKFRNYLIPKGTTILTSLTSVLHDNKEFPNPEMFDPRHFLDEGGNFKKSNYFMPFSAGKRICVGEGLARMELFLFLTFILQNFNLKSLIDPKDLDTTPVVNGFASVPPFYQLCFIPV
Chain of Cytochrome P450 1A2 (Homo sapiens) (P05177 whole entry, looked up): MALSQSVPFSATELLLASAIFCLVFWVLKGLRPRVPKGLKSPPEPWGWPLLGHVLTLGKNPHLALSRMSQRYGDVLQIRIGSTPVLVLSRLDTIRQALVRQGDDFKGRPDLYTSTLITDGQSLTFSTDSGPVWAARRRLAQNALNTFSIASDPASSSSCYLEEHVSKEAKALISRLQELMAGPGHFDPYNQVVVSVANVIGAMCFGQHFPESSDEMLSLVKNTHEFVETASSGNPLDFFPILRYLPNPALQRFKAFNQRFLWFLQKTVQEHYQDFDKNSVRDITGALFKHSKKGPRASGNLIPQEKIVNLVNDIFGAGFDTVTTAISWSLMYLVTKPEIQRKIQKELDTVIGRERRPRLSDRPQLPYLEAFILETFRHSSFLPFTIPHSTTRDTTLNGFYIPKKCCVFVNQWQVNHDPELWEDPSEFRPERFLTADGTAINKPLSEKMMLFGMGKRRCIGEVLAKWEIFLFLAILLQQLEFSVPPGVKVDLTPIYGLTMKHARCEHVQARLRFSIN
Chain of Cytochrome P450 2C9 (Homo sapiens) (P11712 whole entry, looked up): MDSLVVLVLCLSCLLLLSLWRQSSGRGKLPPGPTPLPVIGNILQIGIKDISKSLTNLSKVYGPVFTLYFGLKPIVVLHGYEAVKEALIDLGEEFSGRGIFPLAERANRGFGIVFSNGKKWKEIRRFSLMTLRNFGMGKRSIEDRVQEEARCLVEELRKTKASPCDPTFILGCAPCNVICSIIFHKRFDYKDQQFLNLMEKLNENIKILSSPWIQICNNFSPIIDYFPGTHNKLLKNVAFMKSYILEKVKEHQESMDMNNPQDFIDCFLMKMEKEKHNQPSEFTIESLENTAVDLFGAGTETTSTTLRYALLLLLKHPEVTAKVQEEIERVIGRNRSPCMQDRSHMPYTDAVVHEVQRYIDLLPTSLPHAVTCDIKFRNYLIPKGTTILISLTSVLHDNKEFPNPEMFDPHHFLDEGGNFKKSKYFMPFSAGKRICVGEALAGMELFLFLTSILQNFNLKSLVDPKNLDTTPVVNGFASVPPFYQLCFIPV
Chain of Nuclear receptor subfamily 1 group I member 2 (Homo sapiens) (O75469 whole entry, looked up): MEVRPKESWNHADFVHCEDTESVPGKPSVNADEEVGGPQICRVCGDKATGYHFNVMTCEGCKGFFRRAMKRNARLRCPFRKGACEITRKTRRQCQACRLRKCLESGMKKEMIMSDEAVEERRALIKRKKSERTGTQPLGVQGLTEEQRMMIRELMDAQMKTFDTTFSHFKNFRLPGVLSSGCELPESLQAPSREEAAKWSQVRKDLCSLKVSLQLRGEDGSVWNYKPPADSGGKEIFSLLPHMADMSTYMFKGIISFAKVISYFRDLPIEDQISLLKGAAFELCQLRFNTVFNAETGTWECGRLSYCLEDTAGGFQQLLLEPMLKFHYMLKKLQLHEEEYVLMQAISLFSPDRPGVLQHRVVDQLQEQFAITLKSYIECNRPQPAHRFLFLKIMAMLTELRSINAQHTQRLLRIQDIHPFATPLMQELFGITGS
Chain of Nuclear receptor subfamily 1 group I member 3 (Homo sapiens) (Q14994 whole entry, looked up): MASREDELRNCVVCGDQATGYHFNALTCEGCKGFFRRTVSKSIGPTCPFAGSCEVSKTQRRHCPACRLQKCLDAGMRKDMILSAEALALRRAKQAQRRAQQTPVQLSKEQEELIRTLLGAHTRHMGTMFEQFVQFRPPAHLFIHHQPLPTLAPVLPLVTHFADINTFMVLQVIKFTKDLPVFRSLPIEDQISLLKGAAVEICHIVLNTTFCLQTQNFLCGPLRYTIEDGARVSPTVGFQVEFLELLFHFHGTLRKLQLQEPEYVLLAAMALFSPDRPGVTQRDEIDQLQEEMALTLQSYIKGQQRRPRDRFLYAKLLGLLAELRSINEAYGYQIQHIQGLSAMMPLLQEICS
Chain of Cytochrome P450 3A4 (Homo sapiens) (P08684 whole entry, looked up): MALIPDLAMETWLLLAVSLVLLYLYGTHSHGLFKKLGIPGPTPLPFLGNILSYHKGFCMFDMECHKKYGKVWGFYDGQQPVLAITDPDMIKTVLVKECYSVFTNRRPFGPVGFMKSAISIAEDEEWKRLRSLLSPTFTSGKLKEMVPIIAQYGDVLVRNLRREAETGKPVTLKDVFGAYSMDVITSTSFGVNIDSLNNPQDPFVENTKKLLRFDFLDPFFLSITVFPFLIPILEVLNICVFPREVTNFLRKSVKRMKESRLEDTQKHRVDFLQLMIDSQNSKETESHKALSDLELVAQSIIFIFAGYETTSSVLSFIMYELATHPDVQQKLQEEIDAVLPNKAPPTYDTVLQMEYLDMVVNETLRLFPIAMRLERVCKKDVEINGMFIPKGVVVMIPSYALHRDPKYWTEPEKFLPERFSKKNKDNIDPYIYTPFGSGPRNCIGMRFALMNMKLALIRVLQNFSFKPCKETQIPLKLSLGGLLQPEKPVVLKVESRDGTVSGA

For `CCCCCCCCCCCCCCCCCCCCCCCCCCCCCCO`, in test [1], the viability change, negative = cytotoxic is -4.15% [at 5 µM]. Further, in test [2], the activity change, negative = cytotoxicity is 8.74% [at 5 µM]. The activation in [3] is -23.2% [at 5 µM]; in test [12] it was -7.37% [at 5 µM]. In addition, the activity change, negative = cytotoxic in test [4] was -1.11% [at 3.42 µM]. Besides, the activity change, negative = inhibition in test [5] is 9.22% [at 4.27 µM]; in test [6], -0.757% [at 4.27 µM]; in test [7], 4.8% [at 4.27 µM]; in test [8] it was 9.51% [at 4.27 µM]; in [9], -11% [at 3.26 µM]; in test [10] it was 15.7% [at 4.62 µM]. Besides, the activity change, negative = inhibition in [13] was -14.7% [at 5 µM]; in test [14], 2.96% [at 5 µM]. In [11], the max response was -2.33%.
Take `CC1=CCC(=C(C)C)CC1`: the compound was called inactive in test [1], in test [2], in test [4], in test [9], in test [13] and in [14]. The Potency entry in test [3], in [6], in test [7], in test [10] and in [12] was “inactive” throughout. Further, in [5], the Potency was 39.8 µM (active). Moreover, the max response in test [11] is 2.83%.
With `O=C(/C=C/c1ccc(O)c(O)c1)OC1[C@H](O)CC(O)(C(=O)O)C[C@@H]1O` (stereo partly specified), the result in [1], in test [2], in test [9], in [13] and in [14] was inactive. The Potency result in test [3], in test [5], in [7], in test [8], in test [10] and in [12] was “inactive” each time. Moreover, the max response in test [11] is -1.19%.
Regarding `CCCCCCCC/C=C/CCCCCCCCCC(=O)O`, the compound was classed as inactive in [1], in [2], in test [4], in [9], in test [13] and in test [14]. The Potency result in test [3], in test [6], in [8], in [10] and in [12] was “inactive” throughout.
`C=C1C[C@@]23CC[C@H]4[C@@](C)(CCC[C@@]4(C)C(=O)O[C@@H]4O[C@H](CO)[C@@H](O)[C@H](O)[C@H]4O[C@@H]4O[C@H](CO)[C@@H](O)[C@H](O)[C@H]4O)[C@@H]2CC[C@]1(O[C@@H]1O[C@H](CO)[C@@H](O)[C@H](O)[C@H]1O[C@@H]1O[C@H](CO)[C@@H](O)[C@H](O)[C@H]1O)C3`: the compound was called inactive in [1], in test [2], in test [4], in test [9], in test [13] and in test [14]. For the same compound, the Potency entry in test [3], in test [5], in test [6], in [7], in test [8] and in [10] was “inactive” throughout. For the same compound, in [12], the Potency entry is “inactive”. Also, the max response in test [11] is 4.27%.
With `C=C/C(C)=C/C/C=C(\C)CCC=C(C)C`, the call in test [1], in [2], in test [4], in [9], in test [13] and in [14] was inactive. Further, the Potency entry in [3], in test [6] and in [10] was “inactive” throughout. Also, the Potency was 28.2 µM (active) in [5], 35.5 µM (active) in [7] and 31.6 µM (active) in test [8]. In addition, the max response in [11] is 2.78%.
Take `CN(CC(=O)O)C(=N)N`: the compound was classed as inactive in test [1], in test [2], in [4], in test [9], in test [13] and in [14]. Moreover, the Potency result in test [3], in test [5], in test [6], in test [7], in test [8] and in test [10] was “inactive” each time. The Potency entry in test [12] was “inactive”. Besides, the max response in [11] is -1.47%.
Consider `O=C(O)[C@H]1O[C@@H](Oc2c(-c3ccc(O)c(O)c3)oc3cc(O)cc(O)c3c2=O)[C@H](O)[C@@H](O)[C@@H]1O`, for which the outcome in test [1], in test [2], in [4], in test [9], in test [13] and in test [14] was inactive. Besides, the Potency result in test [3], in [6] and in test [12] was “inactive” each time. Moreover, the Potency in [7] is 14.1 µM (active); in test [8], 3.98 µM (active). Further, the max response in test [11] was 3.23%.
Regarding `C[C@@H]1OC(O[C@H]2[C@H](O)[C@@H](O)[C@H](OC[C@H]3O[C@@H](OC(=O)[C@]45CCC(C)(C)C[C@@H]4C4=CCC6[C@@]7(C)CC[C@H](OC8OC[C@H](O)[C@H](O)[C@H]8OC8O[C@@H](C)[C@H](O)[C@@H](O)[C@H]8O)[C@@](C)(CO)C7CC[C@@]6(C)[C@]4(C)CC5)[C@H](O)[C@@H](O)[C@@H]3O)O[C@@H]2CO)[C@H](O)[C@H](O)[C@H]1O` (stereo partly specified), the compound was called inactive in [1], in [2], in test [4], in test [9], in test [13] and in test [14]. Moreover, the Potency result in [3], in test [5], in test [7], in test [8], in test [10] and in [12] was “inactive” each time. Besides, the max response in test [11] was -2.4%.
